Out of some 85,000 compounds screened, about 440 (0.52%) showed an effect of 50% or more. The full list was thinned out, with strong results kept by preference.
Assay: In vitro enzyme assay to detect hydrolysis of chlorophenol red-beta-D-[…] directly proportional to the number of Toxoplasma stably expressing beta-galactosidase
Type: functional, organism-based, Toxoplasma gondii
Design: scale not given: in the data most compounds retested in dose-response had high values

SMILES	Percent Effect (10 µM) [%]	Percent Effect (50 µM) [%]
COc1ccc(C(C)Nc2nc3c(C)nn(C)c3c(=O)n2C)cc1 (stereo not given)	18.77	
Cc1cccc(CNC(=O)C2CCCCC(=O)N2)c1 (stereo not given)		-7.628
NC(=O)N1CCCCCC1C1CCNCC1 (stereo not given)		99.53
CCn1c(NCC2CCCO2)nc2c(C)nn(C)c2c1=O (stereo not given)	22.67	
COc1ccc(CNC(=O)CC2CCNC2)c(OC)c1 (stereo not given)		-8.79
CCSc1ccc(C(=O)NCCc2nnc[nH]2)cn1		5.402
CCNc1nc(-c2cccnc2)c(-c2ccnc(NS(C)(=O)=O)n2)s1	-26.67	
COc1cccc(-c2cc(C(=O)Nc3nc[nH]n3)[nH]n2)c1	20.51	
COCC(N)c1ccccc1 (stereo not given)		3.787
CC(=O)Nc1cc(S(=O)(=O)NCCN(C)C)ccc1C		12.19
Cc1nc2c(c(NCc3cnc4c(c3)CCC4)n1)CNC2	-1.27	
COc1ncccc1C(=O)NCC(=O)N1CCCC1		-2.429
CCc1ccc(CN2CCOCC(CO)C2)nc1 (stereo not given)		13.26
COCCC(C)Nc1c[nH]nc1-c1ccccn1 (stereo not given)		4.849
NCC(O)c1cccc2ccccc12 (stereo not given)		36.71
O=C1c2ccc(F)cc2C(=O)N1Cc1nnsc1Cl		52.75
Cn1cc(NC(=O)CSc2nccn2C)cn1		23.13
COCCCNc1ccc(Br)cn1		6.813
NC1CCC(N2C(=O)CCC2=O)CC1 (stereo not given)		15.63
CCCc1nc(NCCOC)c2c(n1)c(C)nn2CC	57.71	
CCS(=O)(=O)CCC(=O)Nc1cccc(F)c1		5.162
Cc1nc(N2CCN(C(=O)c3ccco3)CC2)c2c(n1)c(C)nn2C	56.5	
Cc1ccc(S(=O)(=O)NCC2(O)CCOc3ccccc32)s1 (stereo not given)	3.665	
Cc1cc(C(=O)Nc2cnn(CC(F)(F)F)c2)nc(N(C)C)n1	54.34	

SMILES	Percent Effect (10 µM) [%]	Percent Effect (50 µM) [%]
Cc1ccc2c(c1)C(=O)NCC2		-9.759
O=C(CCCNC(=O)C1CC1)Nc1cnn(-c2ccccc2Cl)c1	12.28	
CN(CC1CCOC1)C(=O)c1cc(F)ccc1F (stereo not given)		12.99
CC(CNC(=O)Nc1cn[nH]c1)N(C)C (stereo not given)		-3.915
Cc1nc(N2CCN(C(=O)c3ccccn3)CC2)c2c(n1)c(C)nn2C	25.12	
CC(C)C(O)CCNS(=O)(=O)c1ccccc1 (stereo not given)		62.33
CCS(=O)(=O)N1CCC(NC(=O)c2ccc(Cl)o2)CC1		-2.927
CCOc1ncccc1C(=O)NCC(C)N1CCCC1 (stereo not given)		52.4
OC1(c2ccccc2)CCCNCC1 (stereo not given)		3.493
CNC(=O)CS(=O)(=O)Cc1cc(=O)n(C)c(=O)n1C		9.101
CC(=O)N1CCCCCC1C1CCNCC1 (stereo not given)		-20.88
COCCN(Cc1cccs1)C(=O)CC1CCNC1 (stereo not given)		11.69
Cc1ccc2c(c1)C(=O)CCCS2(=O)=O		-6.954
CC(C)COC1CCN(S(=O)(=O)N2CCCC2)CC1		99.18
Cn1cccc1CNCC1CCCn2cc(C(C)(C)C)nc21 (stereo not given)	2.504	
Cc1cncc(C(=O)N2CCCCC2c2nc[nH]n2)c1 (stereo not given)	2.456	
CCn1c(NCc2ccccn2)nc2c(C)nn(C)c2c1=O	61.62	
CC(C)NC(=O)CNCc1ccc(Br)o1		0.3067
OCc1nnc2n1N=C(c1ccc(Cl)cc1)CS2		-7.844
Cc1nc(-c2ccc(NCCc3ccc(O)cc3)nc2)[nH]c(=O)c1C	31.24	
CC(=O)c1cccc(OCC(=O)Nc2cc(C)on2)c1		98.67
COC(=O)c1cnc2c(c(C)nn2C)c1OC	68.54	
COC1CCN(C(=O)c2cccc(F)c2C)C1 (stereo not given)		32.95
CC(N)C1(N2CCOCC2)CCCC1 (stereo not given)		-11.55

SMILES	Percent Effect (10 µM) [%]	Percent Effect (50 µM) [%]
CC(NC(=O)c1ccoc1)C(=O)Nc1nccs1 (stereo not given)		-8.907
CCc1nc2ccccc2c(=O)n1CC1(O)CCN(C(=O)C2CC2)CC1.Cl	0.3648	
CCn1nc(C)c2nc(C(C)C)nc(NCCc3ccc(O)cc3)c21	48.01	
N#Cc1ccc(CN2CCCC2=O)cc1		8.336
CNC(=O)NC(=O)CCN1CCCC(C(F)(F)F)C1 (stereo not given)		-7.84
Cc1cc(C)n(CC2CN(CC3CCCC3)CCO2)n1 (stereo not given)	-2.525	
Cc1ccc(-n2ncc3c2CCCC3N)cc1C (stereo not given)	16.25	
CN(C)S(=O)(=O)CCNC1CCCNC1 (stereo not given)		23.13
N[C@@H]1CCC[C@@H](Oc2ccc(F)cc2Oc2cccc(F)c2)[C@@H]1O	2.748	
CC(C)(O)CCN1CCC(NC(=O)C2CCC2)CC1		0.697
Cc1ccc(C)c(-c2[nH]c3ccccc3c2C(=O)O)c1	7.079	
CNC(C)CCNC(=O)c1cc(C)nn1C (stereo not given)		-4.64
NCc1ccncc1OCC(F)(F)F		19.9
C[C@@H](CO)NC(=O)NCC1CCN(CC(F)(F)F)CC1		-3.478
COc1ccccc1C1(CNc2snc(Cl)c2C#N)CCCC1	2.513	
O=C(Nc1ccccc1N1CCCC1)C1CCOC1 (stereo not given)		2.349
CC(C)Cn1cc(NC(=O)N2CCC(O)C2)cn1 (stereo not given)		99.23
CCN(C1CC1)S(=O)(=O)c1ccc(OC)c(C(N)=O)c1		-4.702
N#Cc1ccc(C(=O)N2CCCO2)nc1		-1.519
Cn1cc(S(N)(=O)=O)c(C(F)(F)F)n1		17.97
Cc1cc(F)ccc1N1CCC(N2C[C@@H](C)[C@@](C)(O)C2)CC1	24.01	
Cn1cc(C(O)CN)cn1 (stereo not given)		1.018
O=C1CNC2(CCCCC2)C(=O)N1		-1.267
CS(=O)(=O)N[C@H]1CN(c2ccncc2F)C[C@@H]1C1CC1		3.462

SMILES	Percent Effect (10 µM) [%]	Percent Effect (50 µM) [%]
CCOc1ccc(NC(=O)NC2CCS(=O)(=O)C2)cc1 (stereo not given)		3.188
NCc1ccc(-n2cc(Cl)cn2)cc1		-34.41
N#CCCCn1ccccc1=O		-0.4771
C[C@@H]1CN(C(=O)c2cc(F)cc(C#N)c2)C[C@]1(C)O		97.61
NC1CCN(C(=O)C2(c3cccc(F)c3)CC2)CC1		89.65
NC(CC1CCCC1)c1ccc(Oc2ccccc2)cc1 (stereo not given)	55.94	
Cc1ccccc1CNC(=O)N(C)Cc1nnc[nH]1		-3.326
CNCC1CCS(=O)(=O)C1 (stereo not given)		7.416
CCn1c(NCc2ccco2)nc2c(C)nn(C)c2c1=O	8.368	
CN(C)S(=O)(=O)c1ccc(-c2nc(C#N)c(NC3CCCCC3)o2)o1	3.806	
O=C1CCCCN1Cn1cnc2c(Br)cccc2c1=O		-5.958
COc1ccc(CC(=O)NCC2CCCNC2)cc1F (stereo not given)		55.41
CCC(C)Oc1ccc(CNCCc2c[nH]cn2)cc1Cl (stereo not given)	81.15	
COc1ccc(C)cc1-c1[nH]c2ccccc2c1C(=O)O	55.01	
COCCNS(=O)(=O)c1ccc(CN)cc1		-7.365
CCN1CCCC1CNC(=O)CN(C)S(C)(=O)=O (stereo not given)		-8.865
CC(C)c1ccc(C(CN)N2CCc3sccc3C2)cc1 (stereo not given)	87.38	
CC(=O)N1CCC(c2n[nH]cc2-c2ccnc(N)c2)C1 (stereo not given)	20.34	
CC(C)CC(=O)Nc1cc(C(C)C)n[nH]1		12
Clc1ccc2nc(N3CCC(NCCCC4CCOC4)CC3)sc2c1 (stereo not given)	-1.385	
CO[C@H]1[C@@H]2CC[C@H]1CN(c1nc(C)nc3sccc13)C2	8.834	
CCN(CC)C(=O)c1ccccc1N(C)S(C)(=O)=O		-4.295
CC(c1nc(C2CC2)no1)N1CCN(CC(=O)N2CCOCC2)CC1 (stereo not given)	3.194	
CSc1ccccc1NCC(=O)NC1CC1		51.75

SMILES	Percent Effect (10 µM) [%]	Percent Effect (50 µM) [%]
CN(Cc1cc(C#N)cs1)Cc1nccn1C		-7.444
Nc1nccc(N2CCC(c3cc(Cc4ccccc4)n[nH]3)CC2)n1	46.75	
CCO[C@H]1CN(C)C[C@@H]1NC(=O)c1cnc(CC)nc1		7.652
O=C(NCCn1cnc(C2CCCC2)cc1=O)c1ccc(=O)[nH]n1	-2.574	
Cc1nc(C)c(C(=O)N2CCCC3(CCOC3)C2)s1 (stereo not given)		-1.962
CC(C)CC(C)CN1CCN(CCS(C)(=O)=O)CC1 (stereo not given)		-18.72
N#Cc1cccnc1NCC1COc2ccccc2O1 (stereo not given)		-5.408
CN(C)CCCNCC1CCOC(C)(C)C1 (stereo not given)	15.27	
Cn1ccc(C(=O)N2CCOc3ccccc32)cc1=O		-11.87
CCn1nc(C)c2nc(C(C)C)nc(NCCCn3ccnc3)c21	76.16	
C1CC(COCCc2noc(C3CNC3)n2)CCO1		31.48
COc1ncccc1CNc1snc(Cl)c1C#N	29.55	
COCC(C)(CCO)NCc1cccc(F)c1 (stereo not given)		2.377
CCN(Cc1nonc1C)C(=O)c1ccc(Br)o1	-1.469	
O=C(NCCCn1cccn1)N1CCSCC1		12.95
CCc1cc(=O)[nH]c(-c2ccc(NCCc3ccc(O)cc3)nc2)n1	56.82	
Cc1noc(C)c1C(=O)NC1CCN(CC2CC2)CC1		-0.3877
CNC(=O)C1CNC1		0.513
O=C(CC1CC1)N1CCC2(CC1)CN(c1cccnc1)C(=O)CO2.O=C(O)C(F)(F)F	-21.74	
Cc1cc(C(=O)Nc2cn(C)cc(Br)c2=O)[nH]n1		-6.695
CN(CC1CCOCC1)C(=O)c1ccc(CN)cc1		0.3864
CCSc1cc(CN)ccn1		-10.09
COc1cccc(CO)c1C		-13.36
CCS(=O)(=O)NCCNCc1ccc(Cl)cc1F		-9.661
